Here are results for 70 compounds from the antibiotic and cytotoxicity screens of Wong et al. (2023).

Among all 39,000 compounds or so, about 3,300 (8.5%) were called active. The list comes from a sample in which actives are over-represented; it also holds similar structures and randomly drawn compounds.

This assay deals with HepG2. The assay is described as follows: cytotoxicity call (relative viability < 0.9). The settings on record: 10 µM.
For the compound `COc1ccc(NC(=O)Nc2ccc3c(c2)C(=O)N([C@@H](C)CO)C[C@@H](C)[C@H](CN(C)C(=O)Nc2cccc4ccccc24)O3)cc1`, the cytotoxicity call is “inactive”.
The entry for `COc1ccc([C@@H]2CC=CC[C@H](C)Oc3ccccc3C(=O)N(C)[C@H](Cc3ccccc3)C(=O)N2)c(OC)c1` is “inactive”.
Take `CCOC(=O)c1cc2c(c(-c3cccc(Br)c3)n1)[C@@H](CCO[Si](C)(C)C(C)(C)C)N([S@](=O)C(C)(C)C)C2`: the cytotoxicity call is “inactive”.
The entry for `C[C@@H]1CN([C@@H](C)CO)C(=O)c2cc(NS(=O)(=O)c3cccs3)ccc2O[C@H]1CN(C)S(=O)(=O)c1ccc(F)cc1` is “inactive”; for `C[C@H](CO)N1C[C@H](C)[C@H](CN(C)S(=O)(=O)c2cccs2)Oc2ccc(NC(=O)Cn3cnnn3)cc2CC1=O` it is “inactive”.
`COc1ccc(NC(=O)N(C)C[C@H]2Oc3ccc(NC(=O)CCCCCC(=O)Nc4ccccc4N)cc3C(=O)N([C@@H](C)CO)C[C@H]2C)cc1`: the cytotoxicity call was “inactive”.
With `C[C@@H]1CN([C@H](C)CO)C(=O)c2cc(NC(=O)Nc3ccc(F)cc3)ccc2O[C@@H](C)CCCCO[C@H]1CN(C)S(=O)(=O)c1ccc(Cl)cc1` the entry was “active”; with `C[C@@H]1CN([C@H](C)CO)C(=O)Cc2cc(NC(=O)Nc3ccc(F)cc3)ccc2O[C@H]1CN(C)Cc1ccc(Cl)c(Cl)c1`, “inactive”.
As to `Cn1c(=O)c2[nH]cnc2n(C)c1=O.NCCN`, the cytotoxicity call was “inactive”.
Take `Br.Cc1ccc(Sc2ccccc2N2CCNCC2)c(C)c1`: the cytotoxicity call is “active”.
As to `Cc1ccc(S(=O)(=O)N(C)C[C@@H]2Oc3ccc(NC(=O)CCN4CCOCC4)cc3CC(=O)N([C@@H](C)CO)C[C@H]2C)cc1`, the cytotoxicity call is “inactive”.
For `C[C@@H]1CN([C@@H](C)CO)C(=O)c2cccc(NS(=O)(=O)c3cn(C)cn3)c2O[C@H]1CN(C)C(=O)Nc1ccc(F)cc1`, the cytotoxicity call is “inactive”.
The entry for `C[C@H]1CCCCO[C@H](CN(C)C(=O)Nc2ccc(F)cc2)[C@@H](C)CN([C@@H](C)CO)C(=O)c2cc(NC(=O)C3CCCCC3)ccc2O1` is “inactive”.
`COc1ccc(C(=O)NC(CO)(CO)CO)cc1OC`: the cytotoxicity call is “inactive”.
For `C[C@H](CO)N1C[C@H](C)[C@H](CN(C)Cc2ccc(Cl)c(Cl)c2)Oc2ccc(NC(=O)Nc3ccc(F)cc3)cc2C1=O`, the cytotoxicity call was “active”.
On to `CO[C@H]1O[C@H](CO)[C@@H](OC(=O)Nc2ccccc2)[C@@H]2OC(=O)[C@H](Cc3cccc(Br)c3)C/C=C/C[C@@H](Cc3cccc(Br)c3)C(=O)O[C@@H]12`, for which the cytotoxicity call was “inactive”.
Consider `Cc1cc(C(F)(F)F)cc(Cl)n1`, for which the cytotoxicity call was “inactive”.
Regarding `C[C@H]1CN([C@@H](C)CO)S(=O)(=O)c2ccc(C#Cc3ccncc3)cc2O[C@@H]1CN(C)C(=O)C1CCOCC1`, the cytotoxicity call is “active”.
`CC(C)N1C[C@H](CNCc2ccc(Oc3ccccc3)cc2)Oc2c(NC(=O)c3ccncc3)cccc2C1=O`: the cytotoxicity call is “inactive”.
In the case of `COc1cccc(NC(=O)N(C)C[C@H]2Oc3cc(Br)ccc3S(=O)(=O)N([C@H](C)CO)C[C@H]2C)c1`, the cytotoxicity call is “inactive”.
The entry for `C[C@@H]1CCCCO[C@H](CN(C)Cc2ccncc2)[C@H](C)CN([C@@H](C)CO)C(=O)c2cc(NC(=O)C3CCCCC3)ccc2O1` is “active”.
The entry for `Cn1c(CNc2ccccc2)cc(=O)n(C)c1=O` is “inactive”; for `Cc1ccc(S(=O)(=O)N(C)C[C@@H]2Oc3ccc(NC(=O)C4CC4)cc3C(=O)N([C@H](C)CO)C[C@@H]2C)cc1` it is “inactive”; for `C[C@H]1CN([C@@H](C)CO)C(=O)c2cc(NC(=O)C3CCCCC3)ccc2O[C@H]1CN(C)Cc1ccc(-c2ccccc2)cc1` it is “active”.
With `COc1cc(O)c(C(=O)c2ccccc2)cc1S(=O)(=O)O` the entry was “inactive”; with `C[C@H]1CN([C@@H](C)CO)C(=O)c2cc(NC(=O)CCN3CCOCC3)ccc2O[C@@H]1CN(C)S(=O)(=O)c1cn(C)cn1`, “inactive”.
Turning to `C[C@H]1CCCCO[C@H](CN(C)CC2CCCCC2)[C@@H](C)CN([C@@H](C)CO)C(=O)c2cc(NC(=O)Nc3cccc4ccccc34)ccc2O1`, the cytotoxicity call was “active”.
In the case of `Cc1ccccc1/C=C(\C#N)c1nc(-c2ccccc2)cs1`, the cytotoxicity call is “active”.
As to `Cc1ccc(S(=O)(=O)Nc2cccc3c2O[C@H](CN(C)S(=O)(=O)c2c(C)noc2C)[C@@H](C)CN([C@H](C)CO)C3=O)cc1`, the cytotoxicity call is “inactive”.
Take `C[C@@H]1CCCCO[C@H](CN(C)C(=O)Nc2ccccc2)[C@H](C)CN([C@@H](C)CO)C(=O)c2cc(NS(=O)(=O)c3ccc(F)cc3)ccc2O1`: the cytotoxicity call is “inactive”.
For the compound `Fc1cccc(-c2csc(COc3ccccc3Cl)n2)c1`, the cytotoxicity call was “inactive”.
For `CCCN(C)C[C@@H]1OCCCC[C@@H](C)Oc2ccc(NS(=O)(=O)c3ccc(Cl)cc3)cc2C(=O)N([C@H](C)CO)C[C@@H]1C`, the cytotoxicity call was “inactive”.
Turning to `C[C@@H]1CN([C@H](C)CO)C(=O)c2c(c3ccccc3n2C)-c2ccccc2CO[C@H]1CN(C)C(=O)Nc1cccc(C(F)(F)F)c1`, the cytotoxicity call is “inactive”.
For `C[C@@H]1CN([C@@H](C)CO)C(=O)c2cc(NC(=O)Nc3ccc(F)cc3)ccc2O[C@@H](C)CCCCO[C@H]1CN(C)S(=O)(=O)c1cccs1`, the cytotoxicity call was “active”.
For the compound `C[C@H](CO)N1C[C@H](C)[C@@H](CN(C)S(=O)(=O)c2cccs2)OCCCC[C@H](C)Oc2ccc(NC(=O)Nc3ccc(F)cc3)cc2C1=O`, the cytotoxicity call was “inactive”.
As for `C[C@@H]1CN([C@@H](C)CO)C(=O)c2c(c3ccccc3n2C)-c2ccccc2CO[C@H]1CN(C)C(=O)Nc1ccc(-c2ccccc2)cc1`, the cytotoxicity call was “inactive”.
Take `O=C(C[C@@H]1CC[C@H]2[C@@H](COC[C@@H](O)CN2C(=O)Nc2ccc3c(c2)OCO3)O1)N1CCN(c2ccccc2)CC1`: the cytotoxicity call is “inactive”.
On to `CC(C)CCC[C@@H](C)[C@H]1CC[C@H]2[C@@H]3C[C@@H](O)[C@@]4(O)C[C@@H](O)CC[C@]4(C)[C@H]3CC[C@]12C` [CHOLESTAN-3beta,5alpha,6beta-TRIOL ], for which the cytotoxicity call was “active”.
`O=C1O[C@@H](c2ccccc2)[C@@H](c2ccccc2)N2[C@@H](c3ccc(OCCO)cc3)[C@]3(C(=O)Nc4ccc(C#CC5=CCCCC5)cc43)[C@@H](C(=O)NC[C@H](O)c3ccccc3)[C@H]12`: the cytotoxicity call is “active”.
As to `C[C@H](CO)N1C[C@H](C)[C@@H](CN(C)S(=O)(=O)c2ccc(Cl)cc2)OCCCC[C@H](C)Oc2ccc(NC(=O)Nc3ccc4c(c3)OCO4)cc2C1=O`, the cytotoxicity call is “inactive”.
For `NC[C@@H](O)c1ccc2ccccc2c1`, the cytotoxicity call was “inactive”.
Turning to `CC1(C)[C@H]2C[C@@H](O[C@H]3O[C@@H](CO)[C@@H](O)[C@@H](O)[C@@H]3O)[C@@]1(C)C[C@@H]2O`, the cytotoxicity call was “inactive”.
With `C[C@@H]1CCCCO[C@H](CN(C)Cc2ccc3c(c2)OCO3)[C@H](C)CN([C@H](C)CO)C(=O)c2cc(NC(=O)Nc3cccc4ccccc34)ccc2O1` the entry was “inactive”.
`CC(C)(C)NCC(O)c1cc(O)cc(O)c1.O=S(=O)(O)O` (stereo not given): the cytotoxicity call is “inactive”.
With `COc1ccc(S(=O)(=O)Nc2ccc3c(c2)CC(=O)N([C@@H](C)CO)C[C@H](C)[C@H](CN(C)S(=O)(=O)c2cccs2)O3)cc1` the entry was “inactive”.
Turning to `C[C@@H]1CN([C@@H](C)CO)C(=O)c2cc(NC(=O)Nc3ccccc3)ccc2O[C@H]1CN(C)Cc1ccc(-c2ccccc2)cc1`, the cytotoxicity call was “active”.
For the compound `COc1ccc([Si](C)(C)[C@@H]2[C@@H](CCO)O[C@]3(C(=O)N(Cc4cccc(N5CCCCC5=O)c4)c4ccccc43)[C@H]2C)cc1`, the cytotoxicity call is “inactive”.
As for `C[C@@H]1CN([C@H](C)CO)C(=O)Cc2cc(NC(=O)CCCCCC(=O)Nc3ccccc3N)ccc2O[C@@H]1CN(C)CC1CCCCC1`, the cytotoxicity call is “inactive”.
Consider `C[C@@H]1CN([C@@H](C)CO)S(=O)(=O)c2ccc(C#Cc3ccccc3)cc2O[C@@H]1CN(C)C(=O)c1ccccn1`, for which the cytotoxicity call is “inactive”.
As to `CNC[C@H]1OCCCC[C@@H](C)Oc2ccc(NC(=O)Nc3ccc(C(F)(F)F)cc3)cc2C(=O)N([C@H](C)CO)C[C@H]1C`, the cytotoxicity call was “inactive”.
Consider `COc1ccc(CN(C)C[C@@H]2OCCCC[C@H](C)Oc3ccc(NC(=O)NC4CCCCC4)cc3C(=O)N([C@H](C)CO)C[C@@H]2C)cc1`, for which the cytotoxicity call was “inactive”.
For `C[C@H]1CN([C@@H](C)CO)S(=O)(=O)c2ccc(C3=CCCC3)cc2O[C@H]1CN(C)C(=O)Cc1ccncc1`, the cytotoxicity call was “inactive”.
`CC(=O)c1cccc(C(F)(F)F)c1`: the cytotoxicity call is “inactive”.
Turning to `O=C(C[C@@H]1C[C@H]2c3cc(NS(=O)(=O)c4ccc(F)cc4)ccc3O[C@H]2[C@H](CO)O1)NCc1cccc(F)c1`, the cytotoxicity call was “inactive”.
With `O=c1ccn([C@@H]2O[C@H](CO)[C@@H](O)[C@H]2O)c(=O)[nH]1` the entry was “inactive”; with `COc1cccc(NC(=O)N[C@@H]2CC[C@H](CC(=O)N3CCOCC3)O[C@@H]2CO)c1`, “inactive”.
With `C[C@H]1CN([C@@H](C)CO)C(=O)Cc2cc(NC(=O)CCCCCC(=O)Nc3ccccc3N)ccc2O[C@H]1CN(C)C(=O)Nc1cccc2ccccc12`, the cytotoxicity call was “inactive”.
As for `CO[C@H]1C[C@@H]2CC[C@@H](C)[C@@](O)(O2)C(=O)C(=O)N2CCCC[C@H]2C(=O)O[C@H]([C@H](C)C[C@@H]2CC[C@@H](OCCO)[C@H](OC)C2)CC(=O)[C@H](C)/C=C(\C)[C@@H](O)[C@@H](OC)C(=O)[C@H](C)C[C@H](C)/C=C/C=C/C=C/1C`, the cytotoxicity call was “inactive”.
For the compound `O=C(C[C@@H]1CC[C@H](NC(=O)CN2CCOCC2)[C@@H](CO)O1)NC1CCC1`, the cytotoxicity call is “inactive”.
For the compound `CCS(=O)(=O)Nc1ccc2c(c1)C(=O)N(C)[C@@H]1CC[C@H](CC(=O)N[C@H]3CCN(Cc4ccccc4)C3)O[C@@H]1CO2`, the cytotoxicity call was “inactive”.
The entry for `CC(C)NC(=O)Nc1ccc2c(c1)C(=O)N([C@@H](C)CO)C[C@@H](C)[C@H](CN(C)S(=O)(=O)c1ccccc1)O2` is “inactive”.
On to `C[C@H]1CN([C@@H](C)CO)C(=O)Cc2cc(NC(=O)C3CCCCC3)ccc2O[C@H]1CN(C)C(=O)Nc1cccc2ccccc12`, for which the cytotoxicity call is “inactive”.
With `C/C=C/c1ccc(OC)cc1`, the cytotoxicity call is “inactive”.
With `C[C@@H]1CN([C@@H](C)CO)C(=O)c2cccc(NC(=O)Nc3ccc4c(c3)OCO4)c2O[C@@H]1CN(C)Cc1ccc(-c2ccccc2)cc1` the entry was “active”.
For `C[C@@H]1CN([C@H](C)CO)C(=O)c2cc(NS(=O)(=O)c3cccs3)ccc2O[C@@H](C)CCCCO[C@@H]1CN(C)C(=O)CCC(F)(F)F`, the cytotoxicity call was “inactive”.
As for `C[C@H]1CN([C@@H](C)CO)C(=O)Cc2cc(NC(=O)C3CC3)ccc2O[C@@H]1CN(C)S(=O)(=O)c1cn(C)cn1`, the cytotoxicity call was “inactive”.
For the compound `CN(C)CCCCNC(=O)[C@@H]1C[C@@H]2C(=O)N[C@@H](CCCCN)C(=O)N2[C@@H]1c1ccc(O)cc1`, the cytotoxicity call is “inactive”.
`COc1ccc(C[C@H]2c3cc(OC)c(OC)cc3CC[N@+]2(C)CCC(=O)OCCCCCOC(=O)CC[N@+]2(C)CCc3cc(OC)c(OC)cc3[C@@H]2Cc2ccc(OC)c(OC)c2)cc1OC`: the cytotoxicity call was “inactive”.
On to `C[C@@H]1CCCCO[C@H](CN(C)S(=O)(=O)c2ccc(Cl)cc2)[C@@H](C)CN([C@@H](C)CO)C(=O)c2cc(NC(=O)Nc3cccc4ccccc34)ccc2O1`, for which the cytotoxicity call is “inactive”.
Regarding `C[C@@H]1CN([C@H](C)CO)C(=O)c2cc(C#Cc3ccncc3)cnc2O[C@H]1CN(C)S(=O)(=O)c1ccccc1F`, the cytotoxicity call is “inactive”.
